Experimental findings from PubChem BioAssay (NCATS) are described below.

Inconclusive results are not listed. The source made the active and inactive calls. The call rests on the fitted dose curve; in most records, active means well fitted inhibition curve with a large enough effect; inconclusive means small, poorly fitted or top-dose-only effect; inactive means flat fitted curve, though single readings scatter.

What all share (experiment): qHTS profiling for inhibitors of Plasmodium falciparum proliferation (AID 504749); further: nearly all actives have a fitted effect of over 60% in size
Conditions in all cases: P. falciparum in erythrocytes, SYBR Green DNA, 72 h; series mostly up to 28.7 µM

The subject of assay [1] is CP256. In short, it runs like this: (§1)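 Parasite proliferation within erythrocytes, 72 h exposure. Endpoint: SYBR Green I fluorescence after overnight lysis at room temperature. Controls: 0.29 uM artemisinin, DMSO.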
In assay [2] the test system is CP260. In short, it runs like this: as §1
Assay [3] concerns CP262. The gist of the method:
as §1

Assay [4] deals with CP265. The gist of the method:
as §1

Assay [5] concerns CP266. The gist of the method:
as §1

For assay [6], the system named is CP268. The gist of the method:
as §1

Assay [7] has as its system CP269. In short, it runs like this: as §1
Assay [8] relates to CP286. In short, it runs like this:
as §1

Assay [9] relates to CP291. In short, it runs like this:
as §1

The test system of assay [10] is CP297. The gist of the method: as §1
Assay [11] relates to CP305. In short, it runs like this:
as §1

The test system of assay [12] is CP315. The gist of the method:
as §1

Assay [13] deals with CP325. In short, it runs like this:
as §1

Assay [14] deals with CP329. In short, it runs like this:
as §1

Assay [15] concerns CP335. In short, it runs like this: as §1
The test system of assay [16] is DFO2036. The gist of the method:
as §1

Assay [17] deals with DIV14. In short, it runs like this: as §1
The subject of assay [18] is DIV17. In short, it runs like this: as §1
In assay [19] the test system is DIV30. The gist of the method: as §1
Assay [20] relates to Dd2. The gist of the method: as §1
Potency means the concentration at half of the fitted maximal effect.

For `CC(=O)[C@@]1(O)CC[C@H]2[C@@H]3CCC4=CC(=O)CC[C@]4(C)[C@H]3CC[C@@]21C`, the Potency result in assay [1], in assay [2], in assay [3], in [4], in assay [5] and in assay [6] was “inactive” in each case. The Potency result in assay [7], in assay [8], in assay [9], in [10], in assay [11] and in assay [12] was “inactive” throughout. For the same compound, the Potency entry in assay [13], in assay [14], in assay [15], in assay [16], in assay [17] and in [18] was “inactive” in each case. For the same compound, the Potency result in assay [19] and in [20] was “inactive” each time.
Consider `CCN(CC)CCNC(=O)c1cc(S(C)(=O)=O)ccc1OC`, for which the Potency result in assay [1], in assay [2], in [3], in assay [4], in [8] and in assay [15] was “inactive” in each case. For the same compound, the Potency entry in [16] and in [20] was “inactive” in each case.
Regarding `C=CCc1ccccc1OCC(O)CNC(C)C` (configuration not stated), the Potency entry in assay [3] and in assay [5] was “inactive” each time. Further, the values for the Potency in [17], in assay [18] and in assay [20] were 8.49 µM (active), 8.49 µM (active) and 7.94 µM (active), respectively.
`CN1C[C@H](C(=O)N[C@]2(C)O[C@@]3(O)[C@@H]4CCCN4C(=O)[C@H](Cc4ccccc4)N3C2=O)C[C@@H]2c3cccc4[nH]cc(c34)C[C@H]21`: the Potency in assay [6] was 15.1 µM (active); in assay [7], 8.49 µM (active); in assay [9], 16.9 µM (active); in [10], 4.26 µM (active); in assay [13] it was 12 µM (active); in [15] it was 8.49 µM (active). Moreover, the Potency in assay [17] is 0.675 µM (active); in [18] it was 0.426 µM (active); in [19], 0.757 µM (active).
As to `CN(C)CCN(Cc1cccs1)c1ccccn1`, the Potency result in assay [3] and in assay [12] was “inactive” each time. For the same compound, the Potency is 10 µM (active) in assay [4]; 3.38 µM (active) in [10]; 8.49 µM (active) in assay [15]; 6.75 µM (active) in assay [17]; 6.01 µM (active) in [18]; 3.98 µM (active) in assay [20].
For `CCC(=O)c1ccc2c(c1)N(CCCN(C)C)c1ccccc1S2`, the Potency in assay [2] was 11.2 µM (active); in assay [17] it was 6.01 µM (active); in [18], 4.78 µM (active); in assay [20], 7.94 µM (active). Also, the Potency entry in assay [3], in assay [5], in assay [10] and in assay [12] was “inactive” throughout.
As for `CCCCNc1c(C(=O)OCC)c(C)nc2c1cnn2CC`, the Potency result in [1], in assay [3], in assay [4], in assay [5], in [6] and in assay [7] was “inactive” in each case. Further, the Potency entry in assay [8], in [9], in assay [10], in [11], in [12] and in [13] was “inactive” throughout. The Potency entry in assay [14], in [16], in assay [17], in assay [19] and in assay [20] was “inactive” throughout.
`COC(=O)[C@@H](N)Cc1ccc(O)c(O)c1`: the Potency entry in assay [1], in [2], in [4], in assay [5], in assay [6] and in assay [8] was “inactive” throughout. In addition, the Potency entry in assay [9], in assay [10], in assay [11], in assay [12], in assay [13] and in assay [14] was “inactive” each time. In addition, the Potency result in assay [16], in [19] and in assay [20] was “inactive” throughout.
Regarding `COCCOC(=O)C1=C(C)NC(C)=C(C(=O)OC(C)C)C1c1cccc([N+](=O)[O-])c1` (configuration not stated), the Potency entry in assay [1], in assay [3], in assay [5] and in assay [14] was “inactive” each time. Moreover, the Potency in assay [15] was 4.78 µM (active); in [17], 13.5 µM (active); in assay [18], 13.5 µM (active); in assay [19], 12 µM (active).
As for `CN(C)CCCN1c2ccccc2Sc2ccccc21`, the Potency result in assay [3], in assay [5] and in assay [10] was “inactive” in each case. For the same compound, the Potency in assay [4] was 2.82 µM (active); in assay [17], 1.81 µM (active); in assay [18] it was 2.87 µM (active); in assay [20], 3.16 µM (active).
For `CC(C)COCC(CN(Cc1ccccc1)c1ccccc1)N1CCCC1` (configuration not stated), the Potency entry in assay [1], in assay [3], in assay [4], in assay [5], in [13] and in [14] was “inactive” in each case. The Potency result in [17] and in assay [18] was “inactive” in each case.
On to `CC(C)NNC(=O)c1ccncc1`, for which the Potency entry in assay [2], in assay [3], in [4], in assay [5], in assay [6] and in [7] was “inactive” each time. For the same compound, the Potency entry in [8], in assay [9], in assay [10], in assay [11], in [12] and in assay [13] was “inactive” in each case. Further, the Potency result in assay [14], in assay [15], in [17], in assay [18], in [19] and in assay [20] was “inactive” throughout. Besides, the Potency in [16] was 7.94 µM (active).
`C[n+]1cc2c3c(ccc2c2ccc4cc5c(cc4c21)OCO5)OCO3`: the Potency entry in assay [5], in assay [6], in assay [7], in [8], in assay [9] and in assay [10] was “inactive” in each case. In addition, the Potency result in assay [12], in [14], in assay [15], in assay [16], in assay [18] and in [19] was “inactive” each time. For the same compound, in assay [20], the Potency result was “inactive”.
As to `CN(C)CC[C@@H](c1ccc(Br)cc1)c1ccccn1`, the Potency entry in assay [2], in [3], in assay [5], in assay [8], in [11] and in assay [12] was “inactive” in each case. Also, the Potency entry in [13] and in assay [16] was “inactive” in each case. For the same compound, the Potency in assay [17] is 3.79 µM (active); in assay [18] it was 7.57 µM (active); in [20] it was 2.51 µM (active).
As for `CCOC(=O)c1cnc2c(cnn2CC)c1NN=C(C)C`, the Potency result in assay [1], in assay [3], in assay [4], in [5], in assay [7] and in [9] was “inactive” throughout. Also, the Potency entry in assay [11], in assay [12], in [13], in assay [14], in assay [15] and in [16] was “inactive” throughout. The Potency entry in [19] and in assay [20] was “inactive” each time.
Regarding `CCCC(C(=O)OCCN(CC)CC)(c1ccccc1)c1ccccc1`, the Potency was 10 µM (active) in [4]; 12 µM (active) in assay [7]; 12.6 µM (active) in assay [8]; 13.5 µM (active) in assay [9]; 8.49 µM (active) in assay [15]; 8.49 µM (active) in [17]. Moreover, the Potency in assay [18] is 7.57 µM (active); in assay [19], 13.5 µM (active); in assay [20], 14.1 µM (active).
As to `c1cc(CN2CCCCC2)cc(OCCCNc2nc3ccccc3s2)c1`, in [3], the Potency entry is “inactive”. Further, the Potency in assay [20] was 6.31 µM (active).
Turning to `CC1=NS(=O)(=O)c2cc(Cl)ccc2N1`, the Potency entry in [2], in assay [3], in [4], in assay [5], in assay [6] and in assay [7] was “inactive” each time. The Potency result in [8], in [9], in assay [10], in assay [11], in [12] and in assay [13] was “inactive” throughout. The Potency entry in assay [14], in assay [15], in assay [16], in assay [17], in assay [18] and in [19] was “inactive” in each case.
For the compound `CCn1cc(C(=O)O)c(=O)c2cc3c(cc21)OCO3`, the Potency result in [1], in assay [3], in [4], in [5], in [6] and in assay [7] was “inactive” each time. The Potency result in [8], in assay [9], in assay [10], in [11], in [12] and in assay [13] was “inactive” in each case. The Potency entry in [14], in assay [15], in [16], in assay [17], in assay [19] and in [20] was “inactive” in each case.
